Test results: ChEMBL document CHEMBL3988442, “University of Dundee, Small-Polar-MMV Screening Library” (2021)
The campaign covered roughly 48,000 compounds. About 13,000 (27%) showed an effect of 50% or more. The list shows a part of the results.

Test system: Wolbachia pipientis
Assay: Anti-Wolbachia Cell-Based Screen
Assay type: functional
Set-up: scale not given: in the data most compounds retested in dose-response had high values
Conditions: 5 µM

Row | SMILES | Percent Effect
1 | O=C(CCCc1ccccc1)Nc1cnc(N2CCOCC2)nc1 | -16.01%
2 | Cc1cc(F)cc(CN2CCCn3nc(CNS(C)(=O)=O)cc3C2)c1 | -6.917%
3 | O=S(=O)(N1CCCC1)N1CC(c2ccnc(Nc3ccccn3)n2)C1 | 105.1%
4 | O=C(NC[C@]1(O)CN(Cc2ncccc2F)C[C@H]1O)c1cc[nH]n1 | 112.1%
5 | CN(C)CCOCC1CN(Cc2ccsc2)Cc2ccnn2C1.O=C(O)C(F)(F)F.O=C(O)C(F)(F)F.O=C(O)C(F)(F)F (stereo not drawn) | -16.3%
6 | Cc1cc(F)ccc1OC1(C(=O)O)CCN(Cc2cccnc2N)CC1 | -8.297%
7 | Cc1csc(CN2CC(CO)Oc3ccccc32)n1 (stereo not drawn) | -31.8%
8 | CCC(O)CN1CCN(C(=O)c2csc(COC)n2)CC1 (stereo not drawn) | -26.29%
9 | Cc1cc(NC(=O)Cn2cc(C#N)c(=O)c3cc(Br)ccc32)no1 | -1.057%
10 | Cc1nccn1-c1ccc(NC(=O)C2CCCN2Cc2ccoc2)cc1 (stereo not drawn) | 9.601%
11 | CC1CCN(CCNC(=O)C2CCN(C(=O)C3CC3)CC2)CC1 | 7.892%
12 | COc1ccc(C(=O)NS(=O)(=O)c2cccc(C#N)c2)cc1 | 98.14%
13 | Clc1ccccc1-c1nc(CNC2CCc3ncnn3C2)cs1 (stereo not drawn) | -2.283%
14 | O=C(O)C(F)(F)F.O=C(c1c[nH]cn1)N1CCC(F)(F)C2(CCN(c3ncccn3)C2)C1 (stereo not drawn) | 7.042%
15 | O=C(Nc1cccc2c1CCCC2)C1CCCN1c1nccs1 (stereo not drawn) | 15.72%
16 | O=C(c1cscn1)N1CCC2(CCN(S(=O)(=O)c3ccccc3)C2)C1 (stereo not drawn) | -2.264%
17 | Cc1nc(C(=O)N2CCN(c3ncccn3)[C@@H]3CS(=O)(=O)C[C@@H]32)cs1 | -1.503%
18 | CCc1nsc(N2CCN(C(=O)COc3ccccc3)CC2)n1 | -3.89%
19 | CCn1cnnc1CNC(=O)NCC(C(C)C)N1CCC(C)CC1 (stereo not drawn) | -9.877%
20 | Brc1ccc2[nH]c3c(c2c1)CCCC3c1nn[nH]n1 (stereo not drawn) | 153.1%
21 | COCCOCc1cccc(NC(=O)N2CCCC2c2ccncc2)c1 (stereo not drawn) | 1.869%
22 | CCOc1c(Br)cc(/C=C/c2ncc(C(=O)O)s2)cc1OC | 109.6%
23 | OC1CCCN(Cc2cn(CC3CCN(C4CCSCC4)CC3)nn2)C1 (stereo not drawn) | -15.38%
24 | c1ccc(-c2nnc(CNCC3CCCN3c3cccnn3)o2)cc1 (stereo not drawn) | -18.66%
25 | CN(Cc1nc(-c2cccs2)no1)Cc1nc2c(s1)CCCC2 | -10.58%

Row | SMILES | Percent Effect
26 | CC(=O)N1CC[C@H](c2nc3cc(C)ccc3o2)C1 | -3.722%
27 | Cn1nc(Br)nc1Sc1ccccc1NC(=O)C1CC1 | 107.9%
28 | CC(C)c1nc(C2CCCN(C(=O)CN(C)S(C)(=O)=O)C2)no1 (stereo not drawn) | -21.51%
29 | Cc1ccc(N2CCC3(CC2)CCN(C2CCOCC2)CC3)nn1.O=C(O)C(F)(F)F | -17.16%
30 | Cc1nnc(SCCC(=O)N(C)Cc2c(F)cccc2Cl)[nH]1 | 13.01%
31 | c1cc2c(cc1C[C@@H]1CC[C@H](CN3CCCOCC3)O1)OCO2 | 5.044%
32 | COCC1c2c(cnn2C)CCN1C(=O)c1cccn1C.O=C(O)C(F)(F)F (stereo not drawn) | 106%
33 | O=C(O)C(F)(F)F.O=C(c1cnccn1)N1CCC(F)(F)C2(CCN(c3ccccn3)C2)C1 (stereo not drawn) | -12.88%
34 | COc1ncccc1C(=O)N1CCC(CNC(C)=O)CC1 | -0.8543%
35 | O=C1CC(C(=O)Nc2nnc(-c3ccccn3)[nH]2)c2ccccc2N1 (stereo not drawn) | -11.02%
36 | OC(CNc1ccc(Cl)cn1)CN1CCOCC1 (stereo not drawn) | -5.222%
37 | FC(F)(F)CCc1ccnc(NC2CCOC2)n1 (stereo not drawn) | 0.7283%
38 | CSc1ncccc1C(=O)NCc1ccc(N(C)C)cc1 | 175.4%
39 | COCc1cc(NCc2cc(F)ccc2F)n2nccc2n1 | 7.154%
40 | Cc1nn(C)c(C)c1C1CCCN1Cc1nc(N)c2ccccc2n1 (stereo not drawn) | 120.3%
41 | Cc1nc(N2CCCC2)nc(C)c1NS(C)(=O)=O | 5.529%
42 | CCc1nccn1C1CCCN(C(=O)Cc2cn3ccsc3n2)C1 (stereo not drawn) | 106.2%
43 | O=C(O)C(F)(F)F.O=C(O)C(F)(F)F.c1cc(CN2CCCn3cnc(COCC4CC4)c3C2)ccn1 | -1.984%
44 | Cc1ccsc1CN1CCC2(CC1)CC(OCc1cccnc1)CO2.O=C(O)C(F)(F)F.O=C(O)C(F)(F)F (stereo not drawn) | 12.52%
45 | CCOCC(=O)N1C[C@@H]2COC[C@]2(c2nc(C)no2)C1 | 107.1%
46 | O=C(NCc1nnc2n1CCC2)NCC1(c2cccc(F)c2)CC1 | 112.3%
47 | CCc1noc(C2CCCCN2C(=O)c2ccoc2C)n1 (stereo not drawn) | 16.06%
48 | O=S(=O)(C1CC1)N1CCCn2nnc(Cn3cccc3)c2C1 | 109%
49 | Cc1ccc(C(O)CNCc2c(C(C)C)nn(C)c2N(C)C)cc1 (stereo not drawn) | 2.504%
50 | COCCn1nc(C(=O)N2CCCC2c2cccc(F)c2)ccc1=O (stereo not drawn) | 1.762%

Row | SMILES | Percent Effect
51 | COCC(=O)N1CCOCC2(CCN(Cc3cccs3)C2)C1.O=C(O)C(F)(F)F (stereo not drawn) | 92.34%
52 | CCn1nc(C)c(CCN2CC3(CCOC3)CCC2=O)c1C (stereo not drawn) | -24.96%
53 | Cc1ncccc1O[C@H]1CCN(C(=O)c2cccs2)CC[C@@H]1O | -0.5375%
54 | O=C(NCc1csc(Br)c1)c1cnccn1 | 122.2%
55 | O=C(NCC1(O)CCSCC1)c1ccoc1 | -3.908%
56 | CNC(=O)N1CCc2nc(C(=O)Nc3cccnc3)sc2CC1 | -5.762%
57 | Cn1ccnc1-c1cn(CCCc2csc(N)n2)nn1 | 106.8%
58 | Cc1c[nH]c(CN2CCOC(c3ccc(Cl)c(Cl)c3)C2)c(C)c1=O (stereo not drawn) | 94.99%
59 | Fc1ccc(Cn2ncc3c2CN(c2noc(C4CC4)n2)C3)cc1 | 2.089%
60 | CC(=O)N1CCCN(Cc2nnc(C(C)(C)C)o2)CC1 | -4.735%
61 | CCc1nn(C)c(Cl)c1CN1CCCC2(CC1)CN(C)C(=O)O2 (stereo not drawn) | 89.96%
62 | Cc1cc(CN2CCN(c3ccc4nncn4n3)C(C)C2)on1 (stereo not drawn) | 105.9%
63 | CN(Cc1ccc(F)cc1)CC1(O)CCN(C(=O)c2ccncc2)C1 (stereo not drawn) | 120.1%
64 | CC(=O)N(C)CC(=O)Nc1ccc(C)cc1OCc1ccccc1 | 2.382%
65 | COc1c(C2CCCN2C(=O)c2cnn(C)c2C2CC2)c(C)nn1C (stereo not drawn) | -4.592%
66 | CC(C(=O)N1CCc2ccccc21)N1CCc2cncnc2C1 (stereo not drawn) | 1.414%
67 | COCC(O)CN1CCC(NC(=O)c2ccccc2Cl)CC1 (stereo not drawn) | -8.699%
68 | c1cnnc(N2CCCC(NCc3nnc(-c4ccco4)o3)C2)c1 (stereo not drawn) | 5.713%
69 | Cc1ccc(CNC(=O)Cn2ncc3c2c(C)nn3C)cc1 | 2.775%
70 | Cn1ccc(NC2CCN(C3CC3)C2=O)n1 (stereo not drawn) | -4.974%
71 | Cc1ccsc1C(=O)N1CC2CC1(C(=O)NCc1ccco1)C2 | -21.25%
72 | CCn1ncc2c1C(COC)N(C(=O)Cc1cccs1)CC2 (stereo not drawn) | 110.7%
73 | CNS(=O)(=O)c1ccc(CNC(=O)NCC2CCC2)cc1 | -8.591%
74 | CN(Cc1ccncc1)C(=O)[C@H]1CSCN1C(=O)OC(C)(C)C | 103.4%
75 | O=C(O)C(F)(F)F.O=C(c1ccco1)N1C[C@@H]2CN(c3ccccn3)C[C@@H]2C1 | -23.25%

Row | SMILES | Percent Effect
76 | COc1ccnc(N2CCN(C(=O)c3csc(C4CC4)n3)CC2)n1 | 22.41%
77 | CC(=O)N1CCC2(CC1)CN(CC1CC1)c1ccc(F)cc12 | 110.5%
78 | CC(=O)N1CCCN(c2nccc(-c3cn(C)nc3C)n2)CC1 | -3.527%
79 | Cc1cccc(-c2ccc(C(=O)NCCN3CCOCC3)c(=O)[nH]2)c1 | 3.561%
80 | N#Cc1ccc(C2CC(=O)Nc3c2cnn3C2CCCC2)cc1 (stereo not drawn) | 11.66%
81 | CN(Cc1cc(=O)c(O)co1)C1CCN(c2ccc(F)cc2)CC1 | -14.07%
82 | O=C1CC2(CCN(C(=O)c3csc(-c4ccccc4)n3)C2)C(=O)N1 (stereo not drawn) | 6.339%
83 | Cc1cc(C(=O)N2CCN(c3ccncc3Cl)CC2)n(C)n1 | 77.84%
84 | CCC/C=C/c1ccc(CN2CCCC2)cn1 | -3.861%
85 | Cc1cnn(CC2CN(CC(=O)Nc3sccc3C#N)CCO2)c1 (stereo not drawn) | -6.28%
86 | Cc1ccsc1C1CCCCCN1Cc1cn(C)nc1C (stereo not drawn) | 87.45%
87 | CN(Cc1cc(C2CC2)[nH]n1)C(=O)c1cnn2ccn(C)c12 | 92.15%
88 | CCOc1ccc(C(=O)NC2CC2)cc1C | -6.669%
89 | CCO[C@H]1CC[C@H]2[C@H]1OCCN2C(=O)COc1ccccc1 | 74.73%
90 | COCc1cccc(CNCc2c(C)nn(C)c2N2CCOCC2)c1 | 117.6%
91 | CC(c1ccc(Cl)cc1)N1CCN(CCCS(C)(=O)=O)CC1 (stereo not drawn) | -1.134%
92 | CCc1cc(C(=O)N2CCC3(CCCN(CCOC)C3=O)C2)cs1 (stereo not drawn) | -4.642%
93 | COc1ccc(CCC(=O)N2CCNCC2C(=O)N2CCCC2)cc1 (stereo not drawn) | 99.9%
94 | c1cncc(N2CCC(c3ccncc3)CC2)c1 | 81.68%
95 | Cc1scc(C(=O)N2CCC3(CC(=O)NC3=O)C2)c1-c1ccccc1 (stereo not drawn) | -14.34%
96 | CC(C1CCN(Cc2cnn(C)c2C2CC2)CC1)N(C)C (stereo not drawn) | -2.941%
97 | COCC(=O)N1CCC2(CCCN(Cc3ccc(Cl)cc3)CC2)CC1 | -3.814%
98 | CC(C)(C)CC(=O)Nc1ncn(CC(=O)NCc2ccccc2)n1 | 0.2654%
